From PubChem BioAssay (NCI)
This is part of a sample that, as a whole, favours compounds with a hit. Of some 83,000 tested, about 20% had one in any assay.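 The endpoint reported here, percent growth, reads 100 for growth as untreated, 0 for no net growth and -100 for all cells dead.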 A number with no mark means an inactive call. The source made the active and inactive calls. Rule for the calls: active = growth percent below 10; inactive = the rest.

Assays:
Experiment in all cases: NCI-60 one-dose screen, 48 h (100 = growth as untreated, 0 = no growth, -100 = all killed)
Settings in all cases: 10 µM unless noted
[1] = test system: SR leukemia
[2] = test system: RPMI-8226 leukemia
[3] = test system: OVCAR-8 ovarian
[4] = test system: OVCAR-5 ovarian
[5] = test system: OVCAR-4 ovarian
[6] = test system: SK-OV-3 ovarian
[7] = test system: IGROV1 ovarian
[8] = test system: OVCAR-3 ovarian
[9] = test system: HS 578T breast
[10] = test system: NCI/ADR-RES ovarian
[11] = test system: T-47D breast
[12] = test system: BT-549 breast
[13] = test system: MDA-MB-435 melanoma
[14] = test system: SW-620 colon
[15] = test system: MCF7 breast
[16] = test system: HCT-116 colon
[17] = test system: HCC-2998 colon
[18] = test system: KM12 colon

## O=C1NC(=C(Cl)Cl)/C(=N/S(=O)(=O)NCCc2c[nH]c3ccccc23)N1
[1]
  growth: 53.3%
[2]
  growth: 14.8%
[3]
  growth: 92.9%
[4]
  growth: 48.3%
[5]
  growth: 58.6%
[6]
  growth: 62.2%
[7]
  growth: 98.7%
[8]
  growth: -25.8% (active)
[9]
  growth: 27.3%
[10]
  growth: 67.9%
[11]
  growth: 47.1%
[12]
  growth: 9.16% (active)
[13]
  growth: 25.1%
[14]
  growth: 54.3%
[15]
  growth: 14.2%
[16]
  growth: 34.9%
[17]
  growth: 98.3%
[18]
  growth: -4.6% (active)

## COC(=O)c1ccc2c(c1)c1c(C)c3ccncc3c(C)c1n2C
[1]
  growth: -5.73% (active)
[2]
  growth: 26.8%
[3]
  growth: 28.8%
[4]
  growth: 44.9%
[5]
  growth: 22%
[6]
  growth: 40%
[7]
  growth: 24%
[8]
  growth: 39.5%
[9]
  growth: 35.6%
[10]
  growth: 29.3%
[11]
  growth: 29.7%
[12]
  growth: 43.5%
[13]
  growth: 28.3%
[14]
  growth: 21%
[15]
  growth: 8.59% (active)
[16]
  growth: 10.9%
[17]
  growth: 61.5%
[18]
  growth: 23.2%

## O=C(O)c1cn(C2CC2)c2cc(N3CCN(C(=O)N/N=C/c4ccccc4)CC3)c(F)cc2c1=O
[1]
  growth: 54.4%
[2]
  growth: 104%
[3]
  growth: 96.3%
[4]
  growth: 110%
[5]
  growth: 102%
[6]
  growth: 95.8%
[7]
  growth: 102%
[8]
  growth: 102%
[9]
  growth: 105%
[10]
  growth: 97.4%
[11]
  growth: 91.4%
[12]
  growth: 92.6%
[13]
  growth: 106%
[14]
  growth: 110%
[15]
  growth: 97.3%
[16]
  growth: 108%
[17]
  growth: 99.9%
[18]
  growth: 94.8%

## COc1ccc(-c2ccc(-c3ccc(C(=N)N)cn3)s2)cc1
[1]
  growth: 3.22% (active)
[2]
  growth: 20.1%
[3]
  growth: 65.2%
[4]
  growth: 92.5%
[5]
  growth: 113%
[6]
  growth: 90.6%
[7]
  growth: 89%
[8]
  growth: 83.9%
[9]
  growth: 97.4%
[10]
  growth: 101%
[11]
  growth: 74.3%
[12]
  growth: 88.1%
[13]
  growth: 97%
[14]
  growth: 8.29% (active)
[15]
  growth: 44.1%
[16]
  growth: -20.8% (active)
[17]
  growth: 81.3%
[18]
  growth: 61.6%

## CCN(CC)CCCNCc1cc(-c2ccccc2)nc2cc(Cl)ccc12
[1]
  growth: 13.6%
[2]
  growth: 3.47% (active)
[3]
  growth: 28.8%
[4]
  growth: 87.5%
[5]
  growth: 67.8%
[6]
  growth: 75.6%
[7]
  growth: 28.9%
[8]
  growth: 61.7%
[9]
  growth: 24.2%
[10]
  growth: 23.2%
[11]
  growth: -82.5% (active)
[12]
  growth: 40.1%
[13]
  growth: -39.7% (active)
[14]
  growth: -0.394% (active)
[15]
  growth: 23%
[16]
  growth: -16.5% (active)
[17]
  growth: -29.1% (active)
[18]
  growth: 14.5%

## O=C1OCC2=C1C(c1cccc(C(F)(F)F)c1)c1cc3c(cc1N2CCO)OCO3 (stereo not drawn)
[1]
  growth: 15.7%
[2]
  growth: 21%
[3]
  growth: 23.3%
[4]
  growth: 55%
[5]
  growth: 58.1%
[6]
  growth: 27.9%
[7]
  growth: 37.2%
[8]
  growth: -5.02% (active)
[9]
  growth: 31.4%
[10]
  growth: 25%
[11]
  growth: 28%
[12]
  growth: 55%
[13]
  growth: -44.1% (active)
[14]
  growth: 23.3%
[15]
  growth: 20.9%
[16]
  growth: 21.4%
[17]
  growth: 69.9%
[18]
  growth: 24.9%

## COc1ccc2c(c1)c(-c1nc(-c3cn(C)c4ncccc34)cs1)cn2CCO
[1]
  growth: 58.2%
[2]
  growth: 50.5%
[3]
  growth: 73%
[4]
  growth: 76%
[5]
  growth: 45.5%
[6]
  growth: 89.8%
[7]
  growth: 85.2%
[8]
  growth: 99.1%
[9]
  growth: 80.9%
[10]
  growth: 90%
[11]
  growth: 10.1%
[12]
  growth: 76.9%
[13]
  growth: 86.5%
[14]
  growth: 93.6%
[15]
  growth: 12%
[16]
  growth: 74.2%
[17]
  growth: 95.1%
[18]
  growth: 49.5%

## CC1=C(C(=O)n2c3ccccc3c3ccccc32)C(c2cccc([N+](=O)[O-])c2)C(C(=O)n2c3ccccc3c3ccccc32)=C(C)N1
[1]
  growth: 68.5%
[2]
  growth: 93.4%
[3]
  growth: 99.4%
[4]
  growth: 99.2%
[5]
  growth: 103%
[6]
  growth: 97.7%
[7]
  growth: 98.4%
[8]
  growth: 100%
[9]
  growth: 96.5%
[10]
  growth: 98.7%
[11]
  growth: 80.5%
[12]
  growth: 102%
[13]
  growth: 117%
[14]
  growth: 100%
[15]
  growth: 94.8%
[16]
  growth: 91.8%
[17]
  growth: 102%
[18]
  growth: 94.8%

## O=C(CSc1nc2ccc([N+](=O)[O-])cc2[nH]1)Nc1cccc([N+](=O)[O-])c1
[1]
  growth: 41.1%
[2]
  growth: 11.9%
[3]
  growth: 60%
[4]
  growth: 82.6%
[5]
  growth: 28.7%
[6]
  growth: 55.8%
[7]
  growth: 59.1%
[8]
  growth: 38.9%
[9]
  growth: 66.9%
[10]
  growth: 66.9%
[11]
  growth: 16.2%
[12]
  growth: 59%
[13]
  growth: 43.8%
[14]
  growth: 73.8%
[15]
  growth: 52.8%
[16]
  growth: 33.6%
[17]
  growth: 62.9%
[18]
  growth: 57.4%

## C=CCCC(=O)N1C=CC(=O)[C@H](O)[C@@H]1/C=C/c1ccccc1
[1]
  growth: 43.8% [100 µM]
[2]
  growth: 54.2% [100 µM]
[3]
  growth: 37% [100 µM]
[4]
  growth: 62.2% [100 µM]
[5]
  growth: 55.4% [100 µM]
[6]
  growth: 39.2% [100 µM]
[7]
  growth: 51% [100 µM]
[8]
  growth: 30.3% [100 µM]
[9]
  growth: 87.6% [100 µM]
[10]
  growth: 19.8% [100 µM]
[11]
  growth: 39.7% [100 µM]
[12]
  growth: 59.6% [100 µM]
[13]
  growth: 59.6% [100 µM]
[14]
  growth: 40.6% [100 µM]
[15]
  growth: 19.3% [100 µM]
[16]
  growth: 18.5% [100 µM]
[17]
  growth: 42.5% [100 µM]
[18]
  growth: 33.3% [100 µM]

## CNCc1cccc2c1OCCOCCN(C)C(=O)CN(C)S(=O)(=O)c1ccc(cc1)-c1cnc(N)c(n1)C(=O)N2
[1]
  growth: -16.9% (active)
[2]
  growth: 88.8%
[3]
  growth: 2.03% (active)
[4]
  growth: 33.8%
[5]
  growth: 42.4%
[6]
  growth: 8.28% (active)
[7]
  growth: 51.4%
[8]
  growth: -25.3% (active)
[9]
  growth: 63.3%
[10]
  growth: 102%
[11]
  growth: -9.54% (active)
[12]
  growth: 92.4%
[13]
  growth: -91.8% (active)
[14]
  growth: -4.13% (active)
[15]
  growth: 11.6%
[16]
  growth: -69% (active)
[17]
  growth: 28%
[18]
  growth: 9.24% (active)

## CC[C@H](C)[C@H](NC(=O)[C@H](CCCNC(=N)N)NC(=O)[C@H](Cc1c[nH]c2ccccc12)NC(=O)[C@@H](NC(=O)[C@H](CCCCN)NC(=O)[C@H](CCCCN)NC(=O)[C@@H](NC(=O)[C@@H](NC(=O)[C@@H](NC(=O)[C@H](CCCCN)NC(=O)[C@H](Cc1ccccc1)NC(=O)[C@H](CCCCN)NC(=O)[C@H](CCCCN)NC(=O)[C@H](Cc1ccccc1)NC(=O)[C@@H](NC(=O)[C@@H](N)CCCCN)[C@@H](C)CC)[C@@H](C)O)[C@@H](C)CC)[C@@H](C)CC)C(C)C)C(=O)N[C@@H](Cc1ccccc1)C(=O)NCC(=O)N[C@@H](CCCNC(=N)N)C(=O)N[C@@H](Cc1ccccc1)C(N)=O
[1]
  growth: 1.72% (active)
[2]
  growth: -18% (active)
[3]
  growth: 0.804% (active)
[4]
  growth: -46.1% (active)
[5]
  growth: -31.3% (active)
[6]
  growth: 13.9%
[7]
  growth: -25.8% (active)
[8]
  growth: -23.8% (active)
[9]
  growth: -21.3% (active)
[10]
  growth: -11.9% (active)
[11]
  growth: -30.1% (active)
[12]
  growth: 32.5%
[13]
  growth: -17% (active)
[14]
  growth: -14.9% (active)
[15]
  growth: -17% (active)
[16]
  growth: -3.28% (active)
[17]
  growth: 10.6%
[18]
  growth: -25.6% (active)

## COc1ccc2nc3cc(Cl)ccc3c(NCCN)c2c1
[1]
  growth: -45.4% (active)
[2]
  growth: -23.6% (active)
[3]
  growth: -33.5% (active)
[4]
  growth: -61.6% (active)
[5]
  growth: -86% (active)
[6]
  growth: 69.3%
[7]
  growth: -27% (active)
[8]
  growth: -84.8% (active)
[9]
  growth: 91.7%
[10]
  growth: 19%
[11]
  growth: -72.3% (active)
[12]
  growth: -45.7% (active)
[13]
  growth: -90.2% (active)
[14]
  growth: -68.9% (active)
[15]
  growth: -70.2% (active)
[16]
  growth: -73.2% (active)
[17]
  growth: -73.2% (active)
[18]
  growth: -64% (active)

## N#CCC1=NC(c2cccs2)=Nc2ccccc2S1
[1]
  growth: 91.5%
[2]
  growth: 65.7%
[3]
  growth: 95.9%
[4]
  growth: 86.6%
[5]
  growth: 93.8%
[6]
  growth: 76.4%
[7]
  growth: 86.4%
[8]
  growth: 95.3%
[9]
  growth: 96.2%
[10]
  growth: 98%
[11]
  growth: 69.7%
[12]
  growth: 86.6%
[13]
  growth: 105%
[14]
  growth: 97.8%
[15]
  growth: 96.8%
[16]
  growth: 80.8%
[17]
  growth: 92.5%
[18]
  growth: 94.9%

## C=C(CO)[C@@H]1CC[C@]2(COC3CCCCO3)CC[C@]3(C)[C@H](CC[C@@H]4[C@@]5(C)C=C(C=O)C(=O)C(C)(C)[C@@H]5CC[C@]43C)[C@@H]12 (stereo partly drawn)
[1]
  growth: -49.9% (active)
[2]
  growth: -35% (active)
[3]
  growth: -69% (active)
[4]
  growth: -75.5% (active)
[5]
  growth: -63.8% (active)
[6]
  growth: -95.8% (active)
[7]
  growth: -78.8% (active)
[8]
  growth: -68.8% (active)
[9]
  growth: -52.3% (active)
[10]
  growth: -37.5% (active)
[11]
  growth: -80.3% (active)
[12]
  growth: -88.6% (active)
[13]
  growth: -83.9% (active)
[14]
  growth: -64.6% (active)
[15]
  growth: -73.2% (active)
[16]
  growth: -89.3% (active)
[17]
  growth: -87.5% (active)
[18]
  growth: -43% (active)

## CCc1cccc(Sc2cc(C(=O)N3Cc4ccc(OCCN(C)C)cc4C3)ccc2O)c1
[1]
  growth: 19.9%
[2]
  growth: 29.3%
[3]
  growth: 24.1%
[4]
  growth: 110%
[5]
  growth: 53.2%
[6]
  growth: 37.7%
[7]
  growth: 59.8%
[8]
  growth: 67.3%
[9]
  growth: 95.4%
[10]
  growth: 50.4%
[11]
  growth: 37.2%
[12]
  growth: 70.1%
[13]
  growth: 64.1%
[14]
  growth: 41.9%
[15]
  growth: 24.8%
[16]
  growth: 49.5%
[17]
  growth: 75%
[18]
  growth: 23.5%
